The nature of experiment [1]: qHTS RealTime-Glo MT Cell Viability Assay in HepG2 cells - 8 hour (AID 1224873). Note: nearly all actives have a fitted effect of over 55% in size. The method, boiled down: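 HepG2 cells mixed with RealTime-Glo MT reagents (NanoLuc plus cell-permeant prosubstrate) were seeded at 600 cells/well, incubated 5 h at 37 C/5% CO2, then pinned with compounds in DMSO; nonlytic luminescence tracked viability during 40 h treatment.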
(qHTS replaces the single test concentration by a dilution series.)

Experiment [2] can be described thus: qHTS RealTime-Glo MT Cell Viability Assay in HEK293 cells - 40 hour (AID 1224874). Note: nearly all actives have a fitted effect of over 50% in size. Note: potency is the fitted concentration of half-maximal effect. The settings on record: RealTime-Glo luminescence; max response: active compounds read low. The method, boiled down:
(§1)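 Real-time viability in HEK293: signal arises when living cells convert a prosubstrate for NanoLuc in the medium, so luminescence tracks viable cell number. Compound (23 nL, DMSO) added 5 h post-seeding; kinetic reads at 0–40 h, 37 C.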

A short description of experiment [3]: A CellTox Green Cytotoxicity Assay to monitor cytotoxicity in HEK293 cells - 24 hour (AID 1224875). Note: nearly all actives have a fitted effect of over 45% in size. Note: potency is the fitted concentration of half-maximal effect. The method, boiled down: (§2)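 Cells (HEK293, 600/well) and dye reagent are dispensed together. After 5 h at 37 C, 23 nL compound is pinned in. Plates stay at 37 C for 40 h with fluorescence read at 0h, 8h, 16h, 24h, 32h and 40h.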
Experiment [4] can be described thus: A CellTox Green Cytotoxicity Assay to monitor cytotoxicity in HepG2 cells - 16 hour (AID 1224876). Note: nearly all actives have a fitted effect of over 45% in size. Note: potency is the fitted concentration of half-maximal effect. Put shortly: (§3)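 Cells and non-lytic dye reagent are dispensed together (600 HepG2 cells/well) and incubated 5 h before DMSO compound transfer. Kinetic fluorescence is then recorded in the same wells during 40 h at 37 C.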
Experiment [5] can be described thus: qHTS RealTime-Glo MT Cell Viability Assay in HepG2 cells - 32 hour (AID 1224877). Note: nearly all actives have a fitted effect of over 55% in size. Put shortly:
(§4)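 Cells + NanoLuc/prosubstrate dispensed (600 cells/well) → 5 h at 37 C/5% CO2 → compounds in DMSO transferred → 40 h incubation at 37 C, luminescence read at 0, 8, 16, 24, 32, 40 h.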

Experiment [6] in a line: A CellTox Green Cytotoxicity Assay to monitor cytotoxicity in HepG2 cells - 40 hour (AID 1224879). Note: nearly all actives have a fitted effect of over 40% in size. Put shortly: as §3
A short description of experiment [7]: qHTS RealTime-Glo MT Cell Viability Assay in HEK293 cells - 0 hour (AID 1224880). Note: nearly all actives have a fitted effect of over 45% in size. Note: potency is the fitted concentration of half-maximal effect. The method, boiled down: as §1
Experiment [8] can be described thus: A CellTox Green Cytotoxicity Assay to monitor cytotoxicity in HEK293 cells - 32 hour (AID 1224881). Note: nearly all actives have a fitted effect of over 40% in size. Note: potency is the fitted concentration of half-maximal effect. The method, boiled down:
as §2

Experiment [9] can be described thus: A CellTox Green Cytotoxicity Assay to monitor cytotoxicity in HepG2 cells - 0 hour (AID 1224882). Note: nearly all actives have a fitted effect of over 35% in size. Note: potency is the fitted concentration of half-maximal effect. Put shortly: as §3
The nature of experiment [10]: A CellTox Green Cytotoxicity Assay to monitor cytotoxicity in HepG2 cells - 32 hour (AID 1224883). Note: nearly all actives have a fitted effect of over 50% in size. Note: potency is the fitted concentration of half-maximal effect. The method, boiled down: as §3
The nature of experiment [11]: A CellTox Green Cytotoxicity Assay to monitor cytotoxicity in HEK293 cells - 8 hour (AID 1224884). Note: nearly all actives have a fitted effect of over 35% in size. Note: potency is the fitted concentration of half-maximal effect. Put shortly: as §2
The nature of experiment [12]: qHTS RealTime-Glo MT Cell Viability Assay in HepG2 cells - 16 hour (AID 1224885). Note: nearly all actives have a fitted effect of over 50% in size. Put shortly: as §4
Experiment [13] in a line: qHTS RealTime-Glo MT Cell Viability Assay in HEK293 cells - 24 hour (AID 1224886). Note: nearly all actives have a fitted effect of over 50% in size. Note: potency is the fitted concentration of half-maximal effect. The method, boiled down: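 Tox21 10K qHTS, HEK293, 600 cells/well, RealTime-Glo reagent co-dispensed with cells; 5 h preincubation, compound by pintool, 37 C, luminescence at 0–40 h.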
A short description of experiment [14]: qHTS RealTime-Glo MT Cell Viability Assay in HEK293 cells - 8 hour (AID 1224887). The method, boiled down:
as §1

A short description of experiment [15]: A CellTox Green Cytotoxicity Assay to monitor cytotoxicity in HEK293 cells - 16 hour (AID 1224888). Note: nearly all actives have a fitted effect of over 35% in size. Note: potency is the fitted concentration of half-maximal effect. The method, boiled down: as §2
Experiment [16] can be described thus: qHTS RealTime-Glo MT Cell Viability Assay in HepG2 cells - 0 hour (AID 1224889). Note: nearly all actives have a fitted effect of over 50% in size. Put shortly: as §4
Experiment [17] in a line: A CellTox Green Cytotoxicity Assay to monitor cytotoxicity in HepG2 cells - 8 hour (AID 1224890). Note: nearly all actives have a fitted effect of over 45% in size. Note: potency is the fitted concentration of half-maximal effect. The method, boiled down: as §3
The nature of experiment [18]: qHTS assay to identify small molecule antagonists of the estrogen receptor alpha (ER-alpha) signaling pathway using the BG1 cell line in the presence of 0.1 nM 17-beta-estradiol - cell viability counter screen (AID 1259241). Note: nearly all actives have a fitted effect of over 40% in size. Note: potency is the fitted concentration of half-maximal effect. Put shortly:
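Estradiol-stimulated (0.1 nM) VM7Luc4E2 cells exposed to compounds 22 hr; viability measured by fluorescence of cleaved CellTiter-Fluor substrate after 30 min.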

Experiment [19] is described as follows: qHTS assay to identify small molecule antagonists of the androgen receptor (AR) signaling pathway using the MDA cell line in the presence of 0.5 nM R1881 - cell viability counter screen (AID 1259242). Note: nearly all actives have a fitted effect of over 45% in size. Put shortly: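 Steps: plate MDA-kb2 cells, rest 5 hr at 37C without CO2; pin in compounds in DMSO; add R1881 to 0.5 nM final; incubate 16 hr; add CellTiter-Fluor, 30 min; read fluorescence.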

Experiment [20] is described as follows: A CellTox Green Cytotoxicity Assay to monitor cytotoxicity in HepG2 cells - 24 hour (AID 1224878). Note: nearly all actives have a fitted effect of over 45% in size. Note: potency is the fitted concentration of half-maximal effect. The method, boiled down:
as §3

SMILES strings stand for the structures. Several values for one entry are separate records, joined by “and”; a condition that tells them apart may be missing. Identical values can stand only once. Values without a mark were called inactive. Records with an inconclusive call do not appear. Activity calls are given as the source filed them. Calls come from the whole dose curve; as a rule, active = well fitted curve in the direction sought with a large enough effect in the repeat runs; inconclusive = weak or mixed curves; inactive = no such curve, though single readings can be large; an effect the other way counts as inactive or inconclusive.
% is set by controls: 0 for no effect and ±100 for the full control effect.

As to `NC(=O)c1ccccc1N`, the Potency entry in experiment [1], in experiment [3], in experiment [4], in experiment [5], in experiment [6] and in [7] was “inactive” each time. The Potency entry in experiment [8], in experiment [9], in [10], in experiment [11], in experiment [12] and in [13] was “inactive” throughout. For the same molecule, the Potency entry in [14], in [15], in [16], in experiment [17], in experiment [18] and in [19] was “inactive” in each case. In experiment [2], the max response was -1.93%.
For the molecule `C[C@H]1O[C@@H](O[C@H]2[C@@H](O)C[C@H](O[C@H]3[C@@H](O)C[C@H](O[C@H]4CC[C@@]5(C)[C@H](CC[C@@H]6[C@@H]5C[C@@H](O)[C@]5(C)[C@@H](C7=CC(=O)OC7)CC[C@]65O)C4)O[C@@H]3C)O[C@@H]2C)C[C@H](O)[C@@H]1O`, the Potency entry in experiment [1], in experiment [3], in experiment [4], in experiment [5], in experiment [6] and in experiment [7] was “inactive” each time. Further, the Potency entry in [8], in experiment [9], in experiment [10], in [11], in [12] and in [14] was “inactive” each time. In addition, the Potency entry in experiment [16], in [17], in [18] and in experiment [19] was “inactive” in each case. The Potency in experiment [2] is 61.7 nM (active) and 54.3 nM (active); in [13], 69.2 nM (active) and 61 nM (active).
With `COC(=O)NCCC[Si](OC)(OC)OC`, the Potency entry in experiment [1], in [3], in [4], in experiment [5], in experiment [20] and in experiment [7] was “inactive” each time. Moreover, the Potency result in [8], in experiment [9], in experiment [10], in experiment [11], in experiment [12] and in [13] was “inactive” in each case. The Potency entry in [14], in experiment [15], in experiment [16], in experiment [17], in experiment [18] and in experiment [19] was “inactive” throughout. Further, the max response in experiment [2] is 15.5%.
With `C/C=C/C(=O)C1=C(C)CCCC1(C)C`, the Potency entry in [1], in experiment [3], in experiment [4], in experiment [5], in experiment [20] and in [7] was “inactive” in each case. For the same molecule, the Potency entry in experiment [8], in [9], in [10], in experiment [12], in experiment [14] and in experiment [15] was “inactive” throughout. In addition, the Potency entry in experiment [16], in experiment [17], in [18] and in experiment [19] was “inactive” throughout. In addition, in experiment [2], the max response was 16.6%.
With `CCc1ccc(C)nc1`, the Potency entry in experiment [1], in experiment [3], in experiment [4], in experiment [5], in [6] and in experiment [7] was “inactive” throughout. In addition, the Potency result in experiment [8], in experiment [9], in [10], in [11], in experiment [12] and in experiment [13] was “inactive” each time. The Potency result in [14], in [15], in [16], in experiment [17], in [18] and in [19] was “inactive” each time. Moreover, the max response in [2] was -9.25%.
Take `Cc1cccc(C)n1`: the Potency entry in [1], in experiment [3], in experiment [4], in experiment [5], in experiment [6] and in experiment [7] was “inactive” throughout. The Potency result in [8], in experiment [9], in experiment [10], in experiment [11], in experiment [12] and in experiment [13] was “inactive” throughout. Besides, the Potency entry in [14], in [15], in experiment [16], in experiment [17], in [18] and in [19] was “inactive” throughout. In addition, in experiment [2], the max response is -0.971%.
Take `CC(=O)OC1CCCCC1`: the Potency entry in experiment [1], in [3], in [4], in experiment [5], in experiment [6] and in experiment [7] was “inactive” each time. In addition, the Potency result in [8], in experiment [9], in [10], in experiment [11], in [12] and in experiment [13] was “inactive” throughout. In addition, the Potency result in experiment [14], in experiment [15], in experiment [16], in experiment [17], in [18] and in experiment [19] was “inactive” throughout. Also, the max response in experiment [2] is -7.58%.
Consider `O=C[C@H](O)[C@H](O)[C@H](O)CO`, for which the Potency result in experiment [1], in experiment [3], in experiment [4], in experiment [5], in [6] and in [7] was “inactive” each time. Besides, the Potency entry in experiment [8], in experiment [9], in experiment [10], in experiment [12], in [13] and in experiment [14] was “inactive” each time. In addition, the Potency result in experiment [16], in experiment [17], in experiment [18] and in experiment [19] was “inactive” throughout. Also, the max response in experiment [2] is 0.822%.
In the case of `COC(=O)[C@]1(C)CCC[C@@]2(C)[C@H]1CC=C1C=C(C(C)C)CC[C@@H]12`, the Potency result in experiment [1], in experiment [5], in [7], in experiment [12], in [13] and in experiment [14] was “inactive” throughout. Besides, the Potency result in experiment [16], in [18] and in [19] was “inactive” each time. Also, the max response in experiment [2] was -2.95%. Moreover, the Potency is 38.9 µM (active) in [3]; 24.5 µM (active) in experiment [4]; 24.5 µM (active) in experiment [20]; 38.9 µM (active) in experiment [8]; 24.5 µM (active) in [9]; 24.5 µM (active) in experiment [10]. For the same molecule, the Potency in experiment [11], in experiment [15] and in experiment [17] was 38.9 µM (active) in each case.
As to `CO[C@H]1C=CO[C@@]2(C)Oc3c(C)c(O)c4c(O)c(cc(O)c4c3C2=O)NC(=O)/C(C)=C\C=C/[C@H](C)[C@H](O)[C@@H](C)[C@@H](O)[C@@H](C)[C@H](OC(C)=O)[C@@H]1C`, the Potency result in [1], in experiment [3], in experiment [4], in experiment [5], in experiment [20] and in experiment [8] was “inactive” in each case. The Potency result in [9], in experiment [10], in [11], in experiment [12], in experiment [13] and in [15] was “inactive” throughout. For the same molecule, the Potency entry in experiment [17] was “inactive”. Moreover, the max response in experiment [2] was -22.2%. Moreover, the Potency is 17.5 µM (active) in [7] and 27.5 µM (active) in experiment [18].
As to `CCN(CC)c1cccc(C)c1`, the Potency result in experiment [1], in experiment [3], in experiment [4], in experiment [5], in experiment [6] and in [7] was “inactive” throughout. In addition, the Potency entry in [8], in [9], in [10], in [11], in experiment [12] and in experiment [13] was “inactive” in each case. Also, the Potency result in experiment [14], in experiment [15], in experiment [16], in experiment [17], in experiment [18] and in experiment [19] was “inactive” each time. Also, the max response in experiment [2] is -4.54%.
In the case of `CC1=CCC(=O)O1`, the Potency result in [1], in experiment [3], in experiment [4], in experiment [5], in [6] and in experiment [7] was “inactive” throughout. The Potency entry in experiment [8], in [9], in experiment [10], in experiment [11], in experiment [12] and in [13] was “inactive” throughout. Besides, the Potency entry in [14], in [15], in [16], in [17], in experiment [18] and in [19] was “inactive” in each case. For the same molecule, in [2], the max response is 8.04%.
As for `CNC(=S)NN`, the Potency result in experiment [1], in experiment [3], in [4], in experiment [5], in experiment [20] and in [7] was “inactive” throughout. The Potency result in experiment [8], in experiment [9], in experiment [10], in experiment [12], in experiment [14] and in [15] was “inactive” in each case. Further, the Potency entry in [16], in experiment [17], in [18] and in experiment [19] was “inactive” throughout. In experiment [2], the Potency is 19.5 µM (active).
